# Results published in publication PMC7862700, “An all-to-all approach to the identification of sequence-specific readers for epigenetic DNA modifications on cytosine”.
# How the values were obtained:
# Test in all cases: DAPPL (digital affinity profiling via proximity ligation, sequencing); 10 mM Tris-HCl pH 7.5, 50 mM NaCl, 1 mM DTT, 4% glycerol, room temperature, 30 min; GST-TFs on glutathione beads, 16-mer random dsDNA library, 0.1% formaldehyde crosslink after washing; high values mean tight binding
# FEV = biological target: T1, FEV (Homo sapiens, UniProt Q99581 1-238); conditions: protein: recombinant; tags: N-terminal GST; dsDNA, one strand shown
# T1 sequence: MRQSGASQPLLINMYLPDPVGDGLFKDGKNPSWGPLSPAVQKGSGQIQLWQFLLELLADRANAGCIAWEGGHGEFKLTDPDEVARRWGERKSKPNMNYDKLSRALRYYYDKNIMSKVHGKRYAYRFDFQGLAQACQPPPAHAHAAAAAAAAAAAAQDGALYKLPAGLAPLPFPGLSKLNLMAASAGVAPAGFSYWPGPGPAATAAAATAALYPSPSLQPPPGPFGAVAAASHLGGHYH
# Summary of the method: (§1)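 A tag-only sample was pooled with DNA-barcoded human transcription factors that had been expressed in yeast as GST fusions and captured on glutathione beads. The pools were incubated for 30 min at room temperature with 200 nmole of a random double-stranded 16-mer DNA library in Tris/NaCl/DTT/glycerol buffer, then washed, crosslinked with 0.1% formaldehyde, proximity-ligated (BsaI/T4 ligase, 1 h, 37 °C), PCR-amplified and sequenced on an Illumina NextSeq500. Binding signal is each hexamer's read frequency for a factor divided by its frequency for the tag-only sample.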
# ETV5 = ETV5 (Homo sapiens, UniProt P41161 1-510); conditions: protein: recombinant; tags: N-terminal GST; dsDNA, one strand shown
# ETV5, sequence (P41161 whole entry): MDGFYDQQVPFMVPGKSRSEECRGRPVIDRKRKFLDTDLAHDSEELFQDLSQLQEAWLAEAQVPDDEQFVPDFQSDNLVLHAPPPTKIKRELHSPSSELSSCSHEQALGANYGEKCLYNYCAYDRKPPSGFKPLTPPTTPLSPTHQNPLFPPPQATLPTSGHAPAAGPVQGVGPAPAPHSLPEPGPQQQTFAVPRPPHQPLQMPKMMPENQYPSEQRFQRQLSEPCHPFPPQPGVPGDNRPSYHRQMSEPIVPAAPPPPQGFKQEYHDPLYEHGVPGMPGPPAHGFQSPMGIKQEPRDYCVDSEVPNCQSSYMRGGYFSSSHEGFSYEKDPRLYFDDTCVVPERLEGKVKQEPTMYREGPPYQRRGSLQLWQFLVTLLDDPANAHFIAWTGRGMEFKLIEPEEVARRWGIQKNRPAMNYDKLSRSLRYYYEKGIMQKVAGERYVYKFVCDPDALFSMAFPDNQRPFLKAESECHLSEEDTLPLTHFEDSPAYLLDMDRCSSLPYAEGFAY
# Summary of the method: as §1
# HSF1 = HSF1 (Homo sapiens, UniProt Q00613 1-529); conditions: protein: recombinant; tags: N-terminal GST; chain copies: 3; dsDNA, one strand shown
# HSF1, sequence (Q00613 whole entry): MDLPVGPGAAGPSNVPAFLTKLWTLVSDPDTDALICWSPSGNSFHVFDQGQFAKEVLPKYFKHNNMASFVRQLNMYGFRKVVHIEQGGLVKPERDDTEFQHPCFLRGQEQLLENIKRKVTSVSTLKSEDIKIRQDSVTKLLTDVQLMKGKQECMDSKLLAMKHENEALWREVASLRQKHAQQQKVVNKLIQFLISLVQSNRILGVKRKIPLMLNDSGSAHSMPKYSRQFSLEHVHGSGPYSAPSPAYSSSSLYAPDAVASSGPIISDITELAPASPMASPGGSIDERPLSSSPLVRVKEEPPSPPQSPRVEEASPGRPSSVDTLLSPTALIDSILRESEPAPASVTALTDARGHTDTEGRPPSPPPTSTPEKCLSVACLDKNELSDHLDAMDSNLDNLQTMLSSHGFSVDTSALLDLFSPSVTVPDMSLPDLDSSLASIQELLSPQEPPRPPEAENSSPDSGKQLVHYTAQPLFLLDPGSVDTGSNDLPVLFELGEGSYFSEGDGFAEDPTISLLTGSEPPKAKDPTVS
# Summary of the method: as §1
# SPIC = biological target: T2, SPIC (Homo sapiens, UniProt Q8N5J4 1-248); conditions: protein: recombinant; tags: N-terminal GST; dsDNA, one strand shown
# T2 sequence: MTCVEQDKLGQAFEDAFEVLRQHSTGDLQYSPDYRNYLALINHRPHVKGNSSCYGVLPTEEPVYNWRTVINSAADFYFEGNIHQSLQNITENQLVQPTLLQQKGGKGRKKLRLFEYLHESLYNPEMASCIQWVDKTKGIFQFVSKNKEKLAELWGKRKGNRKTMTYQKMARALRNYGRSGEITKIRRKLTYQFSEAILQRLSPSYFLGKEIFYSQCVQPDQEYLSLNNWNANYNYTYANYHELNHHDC
# Summary of the method: as §1
# ELF4 = ELF4 (Homo sapiens, UniProt Q99607 1-663); conditions: protein: recombinant; tags: N-terminal GST; dsDNA, one strand shown
# ELF4, sequence (Q99607 whole entry): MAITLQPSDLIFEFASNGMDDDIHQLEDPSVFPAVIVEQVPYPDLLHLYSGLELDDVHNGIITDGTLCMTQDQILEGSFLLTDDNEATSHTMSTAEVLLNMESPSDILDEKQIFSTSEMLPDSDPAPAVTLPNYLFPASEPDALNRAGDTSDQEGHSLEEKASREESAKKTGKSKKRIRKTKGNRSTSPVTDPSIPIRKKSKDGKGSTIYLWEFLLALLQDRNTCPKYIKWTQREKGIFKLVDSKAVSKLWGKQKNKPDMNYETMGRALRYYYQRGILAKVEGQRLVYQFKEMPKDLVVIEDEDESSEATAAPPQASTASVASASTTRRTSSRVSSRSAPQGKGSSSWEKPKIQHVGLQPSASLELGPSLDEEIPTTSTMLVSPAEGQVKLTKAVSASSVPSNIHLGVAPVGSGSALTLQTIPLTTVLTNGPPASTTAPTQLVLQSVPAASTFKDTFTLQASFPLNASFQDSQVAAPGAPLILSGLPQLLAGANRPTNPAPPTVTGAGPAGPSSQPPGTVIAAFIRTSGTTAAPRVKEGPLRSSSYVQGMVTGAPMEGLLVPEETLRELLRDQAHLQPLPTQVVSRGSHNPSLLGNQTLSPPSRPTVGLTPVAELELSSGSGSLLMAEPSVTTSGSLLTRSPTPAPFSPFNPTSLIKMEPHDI
# Summary of the method: as §1
# ELK4 = biological target: T3, ELK4 (Homo sapiens, UniProt P28324-2 1-405); conditions: protein: recombinant; tags: N-terminal GST; dsDNA, one strand shown
# T3 sequence: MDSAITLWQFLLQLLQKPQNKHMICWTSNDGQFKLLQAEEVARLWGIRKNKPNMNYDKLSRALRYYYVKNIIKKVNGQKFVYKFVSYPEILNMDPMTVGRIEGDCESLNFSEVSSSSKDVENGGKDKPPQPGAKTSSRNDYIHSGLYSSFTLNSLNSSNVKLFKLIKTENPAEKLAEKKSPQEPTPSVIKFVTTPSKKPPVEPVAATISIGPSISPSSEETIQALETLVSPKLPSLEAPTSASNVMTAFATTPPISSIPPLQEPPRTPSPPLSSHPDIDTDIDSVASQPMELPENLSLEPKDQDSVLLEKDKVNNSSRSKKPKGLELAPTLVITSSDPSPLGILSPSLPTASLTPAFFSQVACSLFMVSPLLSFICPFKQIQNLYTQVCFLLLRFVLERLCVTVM
# Summary of the method: as §1
# ETV2 = biological target: T4, ETV2 (Homo sapiens, UniProt O00321 1-342); conditions: protein: recombinant; tags: N-terminal GST; dsDNA, one strand shown
# T4 sequence: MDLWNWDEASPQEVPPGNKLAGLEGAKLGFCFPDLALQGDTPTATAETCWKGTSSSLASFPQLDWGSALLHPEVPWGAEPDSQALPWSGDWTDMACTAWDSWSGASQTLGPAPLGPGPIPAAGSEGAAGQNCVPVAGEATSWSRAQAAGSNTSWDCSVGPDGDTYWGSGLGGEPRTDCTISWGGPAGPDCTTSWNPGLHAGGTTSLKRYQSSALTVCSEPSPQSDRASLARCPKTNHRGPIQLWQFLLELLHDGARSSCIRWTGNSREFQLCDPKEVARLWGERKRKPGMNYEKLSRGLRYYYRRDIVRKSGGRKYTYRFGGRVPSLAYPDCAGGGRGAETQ
# Summary of the method: as §1
# ELF3 = biological target: T5, ELF3 (Homo sapiens, UniProt P78545 1-371); conditions: protein: recombinant; tags: N-terminal GST; dsDNA, one strand shown
# T5 sequence: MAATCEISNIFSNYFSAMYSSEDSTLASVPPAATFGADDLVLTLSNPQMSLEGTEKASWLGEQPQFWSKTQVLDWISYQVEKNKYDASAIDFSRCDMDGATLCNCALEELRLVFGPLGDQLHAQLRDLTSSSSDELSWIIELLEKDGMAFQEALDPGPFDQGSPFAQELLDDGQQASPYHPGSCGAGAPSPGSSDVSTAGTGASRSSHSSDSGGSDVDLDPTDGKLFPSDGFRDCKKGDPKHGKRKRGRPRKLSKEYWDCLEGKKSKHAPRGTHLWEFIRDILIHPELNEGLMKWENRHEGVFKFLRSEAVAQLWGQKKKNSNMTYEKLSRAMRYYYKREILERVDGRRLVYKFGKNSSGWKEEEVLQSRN
# Summary of the method: as §1
# CRX = CRX (Homo sapiens, UniProt O43186 1-299); conditions: protein: recombinant; tags: N-terminal GST; dsDNA, one strand shown
# CRX, sequence (O43186 whole entry): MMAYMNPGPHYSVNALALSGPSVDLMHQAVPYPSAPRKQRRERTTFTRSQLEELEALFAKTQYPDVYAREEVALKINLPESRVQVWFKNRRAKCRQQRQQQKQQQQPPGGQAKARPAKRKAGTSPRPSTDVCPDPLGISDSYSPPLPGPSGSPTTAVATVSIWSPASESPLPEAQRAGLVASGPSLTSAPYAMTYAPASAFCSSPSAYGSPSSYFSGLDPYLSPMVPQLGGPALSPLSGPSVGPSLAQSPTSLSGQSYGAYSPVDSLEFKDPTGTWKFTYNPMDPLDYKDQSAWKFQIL
# Summary of the method: as §1
# ETV1 = ETV1 (Homo sapiens, UniProt P50549 1-477); conditions: protein: recombinant; tags: N-terminal GST; dsDNA, one strand shown
# ETV1, sequence (P50549 whole entry): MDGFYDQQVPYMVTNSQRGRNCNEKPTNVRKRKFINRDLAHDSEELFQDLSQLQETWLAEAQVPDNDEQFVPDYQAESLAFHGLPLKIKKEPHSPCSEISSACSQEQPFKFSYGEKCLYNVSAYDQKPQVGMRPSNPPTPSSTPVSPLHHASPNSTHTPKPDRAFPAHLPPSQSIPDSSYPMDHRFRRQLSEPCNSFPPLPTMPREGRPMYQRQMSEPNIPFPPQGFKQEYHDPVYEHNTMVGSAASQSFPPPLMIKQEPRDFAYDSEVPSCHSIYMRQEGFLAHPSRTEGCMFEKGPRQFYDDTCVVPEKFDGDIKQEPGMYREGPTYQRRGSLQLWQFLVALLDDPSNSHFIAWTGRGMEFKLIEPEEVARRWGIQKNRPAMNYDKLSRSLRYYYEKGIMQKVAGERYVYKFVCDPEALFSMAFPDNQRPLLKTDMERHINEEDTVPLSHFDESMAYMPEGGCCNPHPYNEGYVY
# Summary of the method: as §1
# ERF = biological target: T6, ERF (Homo sapiens, UniProt P50548 1-548); conditions: protein: recombinant; tags: N-terminal GST; dsDNA, one strand shown
# T6 sequence: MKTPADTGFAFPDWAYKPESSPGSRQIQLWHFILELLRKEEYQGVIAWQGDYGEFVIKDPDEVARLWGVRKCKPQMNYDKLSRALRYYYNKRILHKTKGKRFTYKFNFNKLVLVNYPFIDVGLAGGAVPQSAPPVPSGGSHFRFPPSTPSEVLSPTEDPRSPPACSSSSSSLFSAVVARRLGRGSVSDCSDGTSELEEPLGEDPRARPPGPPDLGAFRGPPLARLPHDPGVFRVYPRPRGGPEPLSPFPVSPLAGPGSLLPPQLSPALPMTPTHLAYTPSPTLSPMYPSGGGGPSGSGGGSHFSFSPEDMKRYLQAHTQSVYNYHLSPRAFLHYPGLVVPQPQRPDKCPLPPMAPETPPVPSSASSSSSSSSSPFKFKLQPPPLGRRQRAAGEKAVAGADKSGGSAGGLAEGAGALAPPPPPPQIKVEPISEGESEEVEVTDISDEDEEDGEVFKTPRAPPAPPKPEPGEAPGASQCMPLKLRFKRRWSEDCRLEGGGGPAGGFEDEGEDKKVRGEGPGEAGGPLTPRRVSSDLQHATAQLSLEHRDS
# Summary of the method: as §1
# ETV3L = biological target: T7, ETV3L (Homo sapiens, UniProt Q6ZN32 1-361); conditions: protein: recombinant; tags: N-terminal GST; dsDNA, one strand shown
# T7 sequence: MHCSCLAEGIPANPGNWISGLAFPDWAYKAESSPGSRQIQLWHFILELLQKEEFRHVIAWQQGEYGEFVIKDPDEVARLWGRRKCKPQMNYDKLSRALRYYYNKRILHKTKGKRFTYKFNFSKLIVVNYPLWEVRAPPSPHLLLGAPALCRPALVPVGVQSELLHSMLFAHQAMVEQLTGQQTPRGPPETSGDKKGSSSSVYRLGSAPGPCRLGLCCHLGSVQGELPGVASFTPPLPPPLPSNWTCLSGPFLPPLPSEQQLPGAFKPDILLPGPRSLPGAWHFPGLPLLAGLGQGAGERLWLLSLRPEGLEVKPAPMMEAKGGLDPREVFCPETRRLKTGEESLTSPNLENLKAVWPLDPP
# Summary of the method: as §1
# ETS2 = biological target: T8, ETS2 (Homo sapiens, UniProt P15036 1-469); conditions: protein: recombinant; tags: N-terminal GST; dsDNA, one strand shown
# T8 sequence: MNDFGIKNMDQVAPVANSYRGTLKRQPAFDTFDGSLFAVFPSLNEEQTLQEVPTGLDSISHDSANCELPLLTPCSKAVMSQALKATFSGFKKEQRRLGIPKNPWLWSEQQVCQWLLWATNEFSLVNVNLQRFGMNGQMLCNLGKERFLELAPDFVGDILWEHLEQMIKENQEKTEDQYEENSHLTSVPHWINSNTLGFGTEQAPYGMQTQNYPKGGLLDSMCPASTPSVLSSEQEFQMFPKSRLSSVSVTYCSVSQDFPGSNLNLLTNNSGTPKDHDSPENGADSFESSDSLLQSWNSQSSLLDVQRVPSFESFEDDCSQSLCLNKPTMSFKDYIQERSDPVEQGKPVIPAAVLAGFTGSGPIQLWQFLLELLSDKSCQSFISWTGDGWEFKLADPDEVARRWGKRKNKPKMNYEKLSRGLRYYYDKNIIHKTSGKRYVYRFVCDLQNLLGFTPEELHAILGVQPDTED
# Summary of the method: as §1
# SPDEF = biological target: T9, SPDEF (Homo sapiens, UniProt O95238 1-335); conditions: protein: recombinant; tags: N-terminal GST; dsDNA, one strand shown
# T9 sequence: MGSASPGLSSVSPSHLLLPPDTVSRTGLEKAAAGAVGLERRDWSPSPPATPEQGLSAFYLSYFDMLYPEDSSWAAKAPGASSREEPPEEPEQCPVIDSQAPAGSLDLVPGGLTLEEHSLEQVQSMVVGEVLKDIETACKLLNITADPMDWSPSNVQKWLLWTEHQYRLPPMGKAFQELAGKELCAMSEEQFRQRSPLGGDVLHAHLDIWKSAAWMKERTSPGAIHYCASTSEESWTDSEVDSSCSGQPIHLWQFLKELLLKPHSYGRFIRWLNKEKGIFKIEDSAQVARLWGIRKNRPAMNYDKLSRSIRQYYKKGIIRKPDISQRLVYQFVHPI
# Summary of the method: as §1
# ETV7 = biological target: T10, ETV7 (Homo sapiens, UniProt Q9Y603 1-341); conditions: protein: recombinant; tags: N-terminal GST; dsDNA, one strand shown
# T10 sequence: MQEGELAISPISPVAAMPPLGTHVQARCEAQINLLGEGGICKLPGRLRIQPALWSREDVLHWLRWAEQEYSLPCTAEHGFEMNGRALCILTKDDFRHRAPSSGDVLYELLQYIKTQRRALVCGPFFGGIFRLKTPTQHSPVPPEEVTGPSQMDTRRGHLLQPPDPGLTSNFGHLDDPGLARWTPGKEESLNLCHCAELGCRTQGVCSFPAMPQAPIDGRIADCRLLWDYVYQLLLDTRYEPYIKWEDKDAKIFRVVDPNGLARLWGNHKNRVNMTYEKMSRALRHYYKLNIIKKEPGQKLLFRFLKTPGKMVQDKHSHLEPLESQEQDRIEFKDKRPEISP
# Summary of the method: as §1
# ELF5 = biological target: T11, ELF5 (Homo sapiens, UniProt Q9UKW6-2 1-255); conditions: protein: recombinant; tags: N-terminal GST; dsDNA, one strand shown
# T11 sequence: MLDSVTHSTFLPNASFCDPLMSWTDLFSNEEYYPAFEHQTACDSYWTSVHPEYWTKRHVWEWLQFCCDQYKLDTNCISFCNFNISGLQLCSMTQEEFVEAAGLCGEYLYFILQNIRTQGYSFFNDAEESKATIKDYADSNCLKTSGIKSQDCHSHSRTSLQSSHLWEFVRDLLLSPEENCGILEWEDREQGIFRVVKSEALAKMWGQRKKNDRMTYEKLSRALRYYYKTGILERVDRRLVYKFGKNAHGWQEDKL
# Summary of the method: as §1
# ETV3 = biological target: T12, ETV3 (Homo sapiens, UniProt P41162-2 1-143); conditions: protein: recombinant; tags: N-terminal GST; dsDNA, one strand shown
# T12 sequence: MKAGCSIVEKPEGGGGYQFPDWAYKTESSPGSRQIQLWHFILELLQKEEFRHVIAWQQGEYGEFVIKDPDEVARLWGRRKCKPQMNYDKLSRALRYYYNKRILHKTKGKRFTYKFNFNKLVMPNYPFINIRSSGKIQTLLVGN
# Summary of the method: as §1
# ETV6 = ETV6 (Homo sapiens, UniProt P41212 1-452); conditions: protein: recombinant; tags: N-terminal GST; dsDNA, one strand shown
# ETV6, sequence (P41212 whole entry): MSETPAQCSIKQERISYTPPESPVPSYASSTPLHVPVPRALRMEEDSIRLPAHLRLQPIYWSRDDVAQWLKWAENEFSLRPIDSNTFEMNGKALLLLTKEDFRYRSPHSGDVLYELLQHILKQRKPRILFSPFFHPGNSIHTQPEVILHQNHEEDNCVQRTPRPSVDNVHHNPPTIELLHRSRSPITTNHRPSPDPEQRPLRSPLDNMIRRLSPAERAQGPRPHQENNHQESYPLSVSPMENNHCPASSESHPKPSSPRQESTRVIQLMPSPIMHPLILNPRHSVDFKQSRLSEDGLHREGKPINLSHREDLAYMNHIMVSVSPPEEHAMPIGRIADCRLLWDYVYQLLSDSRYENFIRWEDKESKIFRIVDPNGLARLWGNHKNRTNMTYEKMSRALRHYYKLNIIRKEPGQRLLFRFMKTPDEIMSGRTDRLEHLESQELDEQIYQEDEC
# Summary of the method: as §1
sequence,measurement,setting,value
CTTACT,binding signal,FEV,"1.17 fold enrichment (6-mer frequency, TF over GST control)"
same,binding signal,ETV5,"1.28 fold enrichment (6-mer frequency, TF over GST control)"
same,binding signal,HSF1,"1.34 fold enrichment (6-mer frequency, TF over GST control)"
same,binding signal,SPIC,"1.1 fold enrichment (6-mer frequency, TF over GST control)"
same,binding signal,ELF4,"1.36 fold enrichment (6-mer frequency, TF over GST control)"
same,binding signal,ELK4,"1.12 fold enrichment (6-mer frequency, TF over GST control)"
same,binding signal,ETV2,"1.39 fold enrichment (6-mer frequency, TF over GST control)"
same,binding signal,ELF3,"1.24 fold enrichment (6-mer frequency, TF over GST control)"
same,binding signal,CRX,"1.58 fold enrichment (6-mer frequency, TF over GST control)"
same,binding signal,ETV1,"1.23 fold enrichment (6-mer frequency, TF over GST control)"
same,binding signal,ERF,"1.32 fold enrichment (6-mer frequency, TF over GST control)"
same,binding signal,ETV3L,"1.22 fold enrichment (6-mer frequency, TF over GST control)"
same,binding signal,ETS2,"1.26 fold enrichment (6-mer frequency, TF over GST control)"
same,binding signal,SPDEF,"1.21 fold enrichment (6-mer frequency, TF over GST control)"
same,binding signal,ETV7,"1.18 fold enrichment (6-mer frequency, TF over GST control)"
same,binding signal,ELF5,"1.3 fold enrichment (6-mer frequency, TF over GST control)"
same,binding signal,ETV3,"1.27 fold enrichment (6-mer frequency, TF over GST control)"
same,binding signal,ETV6,"1.3 fold enrichment (6-mer frequency, TF over GST control)"
